We go through 8 compounds from PubChem BioAssay (NCI).

Holding throughout (experiment): NCI-60 one-dose screen, 48 h (100 = growth as untreated, 0 = no growth, -100 = all killed)
Conditions in all cases: 10 µM unless noted

The test system of test [1] is NCI-H23 lung.
The test system of test [2] is NCI-H226 lung.
The subject of test [3] is NCI-H322M lung.
The subject of test [4] is HOP-62 NSCLC.
Test [5] concerns NCI-H460 lung.
For test [6], the system named is HOP-92 NSCLC.
The test system of test [7] is A549/ATCC NSCLC.
For test [8], the system named is 786-0 renal.
Test [9] deals with COLO 205 colon.
The test system of test [10] is DU-145 prostate.
The subject of test [11] is K-562 leukemia.
Test [12] concerns MALME-3M melanoma.
In test [13] the test system is MDA-MB-231 breast.
The test system of test [14] is RXF 393 renal.
The subject of test [15] is SF-268 CNS.
The test system of test [16] is SF-295 CNS.
Test [17] concerns UACC-257 melanoma.
The subject of test [18] is M14 melanoma.
Test [19] deals with SF-539 CNS.

Compounds without any hit were thinned out: in the full panel of roughly 83,000, 20% have a hit.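 Cell lines were cultured in 96-well plates, exposed to a single compound concentration, and assessed for percent growth 48 hours later.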 Values without a mark were called inactive. Calls of active or inactive are those of the source. The calls were made as follows: active = growth percent below 10; inactive = the rest.

`O=C1c2cccc3c([N+](=O)[O-])ccc(c23)C(=O)N1CCCCl`: the growth is -74.8% [100 µM] (active) in [1]; -54.1% [100 µM] (active) in [2]; -96.2% [100 µM] (active) in test [3]; -92.4% [100 µM] (active) in test [4]; -34.7% [100 µM] (active) in test [5]; -82.5% [100 µM] (active) in [6]. In addition, the growth in [7] is -73.7% [100 µM] (active); in test [8], -83.8% [100 µM] (active); in [9], -80.4% [100 µM] (active); in [10] it was -82.1% [100 µM] (active); in [11], -25.8% [100 µM] (active); in [12], -73.9% [100 µM] (active). Moreover, the growth in [13] was -93.1% [100 µM] (active); in test [14] it was -83.3% [100 µM] (active); in test [15], -78.9% [100 µM] (active); in [16], -92% [100 µM] (active); in [17], -97% [100 µM] (active); in test [18], -85.6% [100 µM] (active).
`COc1cccc(CCN2C(=O)CCC3=C2CCC3=O)c1`: the growth in test [1] is 96.9%; in test [2], 97.4%; in test [3] it was 101%; in [4] it was 102%; in test [5], 115%; in test [6], 86%. Also, the growth is 112% in [7]; 97.6% in test [8]; 108% in test [9]; 114% in test [10]; 106% in test [11]; 100% in test [12]. The growth in [13] is 78.2%; in [14], 112%; in [15] it was 119%; in test [16], 97.6%; in [19], 97.8%; in test [18] it was 83.8%.
As for `O=C1NC(=O)/C(=C\c2ccco2)S1`, the growth was 101% in [1]; 95.8% in [2]; 111% in test [3]; 90.7% in test [4]; 105% in test [5]; 87% in test [6]. Moreover, the growth in [7] is 108%; in [8], 99%; in test [9], 91.4%; in [10] it was 112%; in test [11] it was 111%; in [12], 101%. The growth is 89.5% in [13]; 106% in test [14]; 99.4% in [15]; 103% in [19]; 108% in [17]; 104% in test [18].
`Cc1ccc(C2=Nc3c(ccc4c(C)c(C)c(=O)oc34)OC2)cc1`: the growth in [1] is 97.4%; in test [2], 101%; in test [3], 90.2%; in test [4], 97.3%; in test [5], 102%; in test [6] it was 87.1%. Besides, the growth in [7] was 99.5%; in [8], 93.6%; in test [9] it was 111%; in [10], 106%; in test [11], 95.4%; in test [12], 104%. Besides, the growth in [13] is 105%; in [14], 109%; in test [15] it was 108%; in test [16], 94.3%; in test [18], 103%.
`CCCCCCCSc1ncnc2[nH]ncc12`: the growth was 93.9% in test [1]; 77.4% in [2]; 93.9% in test [3]; 95.7% in test [4]; 103% in test [5]; -2.1% (active) in [6]. Besides, the growth in test [7] was 101%; in test [8], 76.3%; in test [9], 93.9%; in [10] it was 89.5%; in test [11], 88.8%; in [12], 120%. Further, the growth in [13] was 84.4%; in test [14], 61.2%; in test [15], 82.3%; in test [19], 87.5%; in test [17], 104%; in test [18], 109%.
Consider `COc1cc(-c2nnc(-c3nc(-c4cc(OC)c(OC)c(OC)c4)n4ccccc34)o2)ccc1N`, for which the growth in test [1] was 67.7%; in test [2], 83%; in test [3], 83.1%; in test [4], 89%; in [5], 68.3%; in test [6] it was 29.2%. The growth in test [7] is 28.2%; in test [8] it was 68.6%; in [9], 88.7%; in test [10] it was 85.4%; in [11], 64.7%; in [12], 86.5%. Moreover, the growth in [13] is 84.4%; in test [14], 84.4%; in test [15], 83.6%; in [19] it was 98.8%; in test [17], 93.2%; in test [18], 80.3%.
Take `O=C(N/N=C/c1cccc(O)c1O)c1ccccc1`: the growth was 28.2% in test [1]; 17.3% in test [2]; 13.9% in test [3]; 25.9% in [4]; 3.29% (active) in test [5]; -4.33% (active) in test [6]. The growth in [7] is 6.43% (active); in [8] it was 22%; in test [9], 5.29% (active); in [10] it was 33%; in test [11] it was 15.6%; in test [12], 20.4%. Moreover, the growth in test [13] was 30.6%; in [14], 29.7%; in test [15], 18.4%; in test [16] it was -1.63% (active); in [19], 6.6% (active); in [18] it was 15%.
Regarding `CC(C)OP(=O)(OC(C)C)c1ncc(-c2ccc(C(F)(F)F)cc2)c(NC2CCCCCC2)n1`, the growth in test [1] is -47.6% [33.3 µM] (active); in [2], -50.3% [33.3 µM] (active); in [3] it was -70% [33.3 µM] (active); in [4], -27.1% [33.3 µM] (active); in test [5], -64.5% [33.3 µM] (active); in [6], -93.7% [33.3 µM] (active). Moreover, the growth in test [7] is -33.6% [33.3 µM] (active); in test [8] it was -67.6% [33.3 µM] (active); in test [9], -78% [33.3 µM] (active); in [10], -81.2% [33.3 µM] (active); in test [11], -22.1% [33.3 µM] (active); in [12], -85% [33.3 µM] (active). Further, the growth in [13] was -8.63% [33.3 µM] (active); in test [14] it was -85.7% [33.3 µM] (active); in test [15] it was -90.6% [33.3 µM] (active); in [16] it was -85.6% [33.3 µM] (active); in [17] it was -41.1% [33.3 µM] (active); in test [18], -90.2% [33.3 µM] (active).
